Values joined by “and” are separate entries in the source; they are usually repeats but may differ in a detail not shown here. Equal entries are not always repeated. Inconclusive results are not listed. Active and inactive are the calls of the source. The call rests on the fitted dose curve; in most records, active means well fitted inhibition curve with a large enough effect; inconclusive means small, poorly fitted or top-dose-only effect; inactive means no such curve, though single readings can be large or run the other way.
Potency means the concentration at half of the fitted maximal effect.

In this assay the test system is Zika virus NS2B-NS3 protease (linked). The experiment in a line: 384 well plate NINDS AMC confirmatory qHTS for Zika virus inhibitors (AID 1347163). Further: nearly all actives have a fitted effect of over 50% in size. As to conditions: Recombinant NS2B-NS3 protease, Ac-VKTGKR-AMC fluorescence; series mostly up to 1 mM. The text has this: Description: Assay Submitters (PI): Avindra Nath, Ph.D., National Institute of Neurological Disorders and Stroke (NINDS), Bethesda, MD Radhakrishnan Padmanabhan, Ph.D., Georgetown University (GU), Washington D.C. Zika Virus causes congenital defects, including microcephaly and is associated with Guillain-Barre syndrome, eningoencephalitis and myelitis in infected adult. […] Using a target-based approach, we hope to establish a screening paradigm to uncover novel, cell-active NS2B-NS3 protease (Zika Virus) specific inhibitors from NCATS' collection of small molecules using qHTS. […] Four assay panel was created to identify potential Zika Virus inhibitors. Namely, (1) GU unlinked NS2B-NS3 AMC tagged protease qHTS, (2) GU unlinked NS2B-NS3 Rhodamine tagged protease qHTS, (3) NINDS linked NS2B-NS3 AMC tagged protease qHTS, (4) NINDS linked NS2B-NS3 Rhodamine tagged protease qHTS. Active compounds are validated using a secondary assay in 384 well plate format. Early Translation Branch (ETB) National Center for Advancing Translational Sciences (NCATS), Rockville, MD National Institute of Health (NIH), Bethesda, Maryland
384-well NINDS AMC Assay The protease was diluted to 7.5 nM, 40.9 nM, or 82 nM in assay buffer and dispensed into a 96-well PCR plate (Applied Biosystems); 20 or 22 microL was transferred to a black 384-well assay plate (final protease concentration of 5 nM, 30 nM, or 60 nM, respectively). Compounds (3 microL, 1 microM - 10 mM, DMSO) were diluted and transferred to the assay plate (final concentrations ranged from 100 nM to 1 mM). Compounds were incubated with protease for ~15 minutes. The substrate, Ac-VKTGKR-AMC (Genscript), was dissolved in DMSO to a concentration of 6 mM and further diluted into assay buffer to a working concentration of 180 microM, then dispensed into a 384-well preparation plate (Eppendorf). A multichannel repeat pipettor was used to add 3 or 5 microL of substrate to the assay plate to give a final concentration of 30 microM. The plate was incubated in the dark at room temperature. After 25 minutes, the fluorescence intensity (excitation: 355 nm, emission: 460 nm) was measured and normalized to no-enzyme and no-inhibitor controls. Aprotinin39 (VWR) was used as an intraplate control.
A general note: In qHTS, concentration-response curves come from the screen itself.
Take `C=C1c2c(Cl)ccc(O)c2C(O)=C2C(=O)[C@]3(O)C(O)=C(C(N)=O)C(=O)[C@@H](N(C)C)[C@@H]3[C@@H](O)C12` (stereo not given in full): the Potency was 70.8 µM (active).

On to `C=CC(C)(C)c1[nH]c2ccccc2c1C1=C(O)C(=O)C(c2c[nH]c3c(CC=C(C)C)cccc23)=C(O)C1=O`, for which the Potency is 11.2 µM (active).

For the compound `Cc1c(C2(c3cc(C(C)C)c(O)c(Br)c3C)OS(=O)(=O)c3ccccc32)cc(C(C)C)c(O)c1Br`, the Potency was 126 µM (active).

In the case of `Cc1ccc(-c2nnc(Nc3ccc(Br)cc3)c3ccccc23)cc1S(=O)(=O)NCc1nc2ccccc2[nH]1`, the Potency entry was “inactive”.

For `Cc1ccc2nc(NS(=O)(=O)c3ccc(Cl)cc3)c(Nc3ccc(C(=O)O)cc3)nc2c1`, the Potency is 141 µM (active).

Consider `O=C(O)c1cc(-c2ccc(C(F)(F)F)cc2)nc2n[nH]c(-c3ccccc3)c12`, for which the Potency entry was “inactive”.

On to `O=C(O)CSc1nc2ccc(NC(=O)COc3ccc(Cl)cc3)cc2s1`, for which the Potency is 25.1 µM (active).

In the case of `N#C/C(=C\c1ccc(-c2cc(Cl)ccc2Cl)o1)C(=O)Nc1ccccc1C(=O)O`, the Potency was 20 µM (active).

On to `O=c1c(-c2cc(O)c(O)c(O)c2)coc2cc(O)c(O)c(O)c12`, for which the Potency was 316 µM (active).

As for `N#Cc1ccccc1OCC1CN(Cc2cccc(C(F)(F)F)c2)C(=O)c2c(ccnc2-c2ccc(OCC(=O)O)cc2)O1` (stereo not given), the Potency was 70.8 µM (active).

For the compound `Nc1c(N=Nc2ccc([N+](=O)[O-])cc2)c(S(=O)(=O)O)cc2cc(S(=O)(=O)O)c(/C=C/c3ccccc3)c(O)c12`, the Potency was 79.4 µM (active).

Turning to `COc1cc(C2Nc3ccccc3-c3nnc(SCc4ccc(Cl)cc4)nc3O2)ccc1OCC(=O)O` (stereo not given), the Potency is 282 µM (active).

As for `Clc1cc(OCc2nnc3sc(Cc4ccccc4)nn23)c(Cl)cc1OCc1nnc2sc(Cc3ccccc3)nn12`, the Potency was 28.2 µM (active).

Regarding `Cc1cccc(C(=O)Nc2ccc(C(=O)OCc3cc(=O)n4nc(C5CC5)sc4n3)cc2)c1`, the Potency result is “inactive”.

In the case of `Cc1c(Cl)cccc1NS(=O)(=O)c1ccc(NS(=O)(=O)c2ccc3c(c2)OCCO3)cc1`, the Potency is 141 µM (active).

Regarding `CN(C)c1cc(CNCC(C)(C)C)c(O)c2c1C[C@H]1C[C@H]3[C@H](N(C)C)C(=O)C(C(N)=O)=C(O)[C@@]3(O)C(=O)C1=C2O`, the Potency is 178 µM (active).

Regarding `CCS(=O)(=O)c1cccc(C(=O)Nc2ccc(-c3nc4ccccc4s3)c(O)c2)c1`, the Potency result is “inactive”.

As for `O=C(Nc1cc(C(=O)Nc2ccc(S(=O)(=O)O)cc2S(=O)(=O)O)cc(C(=O)Nc2ccc(S(=O)(=O)O)cc2S(=O)(=O)O)c1)Nc1cc(C(=O)Nc2ccc(S(=O)(=O)O)cc2S(=O)(=O)O)cc(C(=O)Nc2ccc(S(=O)(=O)O)cc2S(=O)(=O)O)c1`, the Potency is 8.91 µM (active) and 7.08 µM (active).

Regarding `Cc1cc(C)cc(C(=O)N(C)[C@H](Cc2ccc(-c3ccccc3)cc2)C(=O)N[C@@H](Cc2c[nH]c3ccccc23)C(=O)O)c1`, the Potency is 158 µM (active).

With `CC[C@H](C)[C@H]1O[C@]2(CC[C@@H]1C)C[C@@H]1C[C@@H](C/C=C(\C)[C@@H](O[C@H]3C[C@H](OC)[C@@H](O[C@H]4C[C@H](OC)[C@@H](O)[C@H](C)O4)[C@H](C)O3)[C@@H](C)/C=C/C=C3\CO[C@@H]4[C@H](O)C(C)=C[C@@H](C(=O)O1)[C@]34O)O2`, the Potency result is “inactive”.

In the case of `CC(=O)Oc1cc2c(c(C)c1OC(C)=O)CC=C1[C@@]2(C)CC[C@@]2(C)[C@H]3C[C@](C)(C(=O)O)CC[C@]3(C)CC[C@]12C`, the Potency is 158 µM (active).

For the compound `O=c1oc2ccccc2cc1-c1nnc(Nc2ccc(Cl)cc2Cl)s1`, the Potency was 50.1 µM (active).

Consider `Cc1ccc(Nc2nnc(-c3ccc(C)c(S(=O)(=O)NCc4nc5ccccc5[nH]4)c3)c3ccccc23)cc1`, for which the Potency entry is “inactive”.

With `O=C(O)COc1ccc(-c2nccc3c2C(=O)N(Cc2cccc(C(F)(F)F)c2)CC(CNC(=O)c2cccc(Cl)c2)O3)cc1` (stereo not given), the Potency entry is “inactive”.

For `O=C(OCc1cc(=O)n2nc(C3CC3)sc2n1)c1ccc(NC(=O)c2ccccc2F)cc1`, the Potency result was “inactive”.

As for `CC(Oc1ccccc1)C(=O)Nc1ccc(C(=O)OCc2cc(=O)n3nc(C4CC4)sc3n2)cc1` (stereo not given), the Potency entry was “inactive”.

Take `O=C(O)c1cccc(-c2ccc(OC(F)(F)F)cc2)c1`: the Potency entry was “inactive”.

Consider `Nc1c(S(=O)(=O)O)cc(Nc2ccc(Nc3nc(Cl)nc(Nc4ccc(S(=O)(=O)O)cc4)n3)c(S(=O)(=O)O)c2)c2c1C(=O)c1ccccc1C2=O`, for which the Potency was 10 µM (active).

Regarding `CC(C)c1ccc(NC(=O)c2ccc3oc(=O)c(S(=O)(=O)c4ccc(F)cc4)cc3c2)cc1`, the Potency result is “inactive”.

Take `O=C(O)c1cc(NCc2cc(O)ccc2O)ccc1O`: the Potency result was “inactive”.

In the case of `O=C(O)c1ccc(NC(=O)c2cn(-c3ccccc3)nc2-c2ccc(Br)cc2)cc1`, the Potency was 44.7 µM (active).

Regarding `Cc1cc(NC(=O)c2ccc(Cl)c(Cl)c2)ccc1-c1cc2ccccc2oc1=O`, the Potency result was “inactive”.

For `Cc1ccc(-c2nnc(Nc3ccccc3)c3ccccc23)cc1S(=O)(=O)NCc1nc2ccccc2[nH]1`, the Potency result was “inactive”.

For `Cc1ccc(-c2cc(C(F)(F)F)c(C#N)c(SCC(=O)O)n2)cc1`, the Potency was 141 µM (active).

For `O=C(Nc1ccccc1)c1ccc2c(O)c(S(=O)(=O)c3ccc(Cl)cc3)c(=O)[nH]c2c1`, the Potency is 398 µM (active).

With `O=C(O[C@@H]1Cc2c(O)cc(O)cc2OC1c1ccc(O)c(O)c1)c1cc(O)c(O)c(O)c1` (stereo not given in full), the Potency is 25.1 µM (active).

Regarding `CN(CC(=O)N(Cc1ccc(C2CCCCC2)cc1)c1ccc(C(=O)O)cc1)S(=O)(=O)c1c(F)c(F)c(F)c(F)c1F`, the Potency was 50.1 µM (active).

For the compound `COc1cc(-c2ccc(N=Nc3ccc4c(S(=O)(=O)O)cc(S(=O)(=O)O)c(N)c4c3O)c(OC)c2)ccc1N=Nc1ccc2c(S(=O)(=O)O)cc(S(=O)(=O)O)c(N)c2c1O`, the Potency was 7.08 µM (active).

For `CN1CCN(C(=O)CCN2C(=O)/C(=C\c3ccccc3F)SC2=S)CC1`, the Potency is 251 µM (active).

Regarding `O=C(O)c1c(Sc2ccccc2)c2cc(Cl)ccc2n1Cc1ccc(Cl)cc1`, the Potency was 126 µM (active).

The values above are taken from PubChem BioAssay (NCATS).
